This is an account of results in PubChem BioAssay (NCATS).

Several values for one entry are separate records, joined by “and”; a condition that tells them apart may be missing. Equal entries are not always repeated. Inconclusive results are not listed. Activity calls are given as the source filed them. Calls come from the whole dose curve; as a rule, active = well fitted inhibition curve with a large enough effect in the signal ratio, with a control signal flat (not every such curve was filed as active); inconclusive = small, poorly fitted or top-dose-only effect, or effect the other way, or a change in a side signal; inactive = no such curve, though single readings can be large or run the other way; the % refers to the signal ratio.
% is set by controls: 0 for no effect and ±100 for the full control effect.

In the experiment the target is Retinoic acid receptor RXR-alpha (Homo sapiens) (UniProt P19793). Kind of experiment: qHTS assay for small molecule antagonists of retinoid X receptor alpha signaling (AID 588546). The conditions noted are these: HEK293T RXRa-UAS-bla, beta-lactamase ratio, antagonist mode. The text has this: NIH Chemical Genomics Center [NCGC] U.S. Environmental Protection Agency [EPA] National Institutes of Environmental Health Sciences [NIEHS] National Toxicology Program [NTP] NCGC Assay Overview The Retinoid X receptor (RXR), a nuclear hormone receptor is expressed in liver, spleen, placenta, epidermis, central nervous system. These receptors are able to form homo and heterodimers with other nuclear receptors and due to this heterodimerizing ability, RXR functions as master regulators producing diverse physiological effects. Three subtypes of RXR exist; alpha, beta and gamma. Retinoid X receptor alpha (RXR-alpha) has potential roles in metabolic signaling pathways, skin alopecia, dermal cysts, cardiac development, insulin sensitization etc. Therefore screening environmental chemicals on RXR-alpha signaling can be used for the studies focused on such therapeutic applications.
Retinoic acid receptor RXR-alpha (Homo sapiens), sequence (P19793 whole entry, looked up): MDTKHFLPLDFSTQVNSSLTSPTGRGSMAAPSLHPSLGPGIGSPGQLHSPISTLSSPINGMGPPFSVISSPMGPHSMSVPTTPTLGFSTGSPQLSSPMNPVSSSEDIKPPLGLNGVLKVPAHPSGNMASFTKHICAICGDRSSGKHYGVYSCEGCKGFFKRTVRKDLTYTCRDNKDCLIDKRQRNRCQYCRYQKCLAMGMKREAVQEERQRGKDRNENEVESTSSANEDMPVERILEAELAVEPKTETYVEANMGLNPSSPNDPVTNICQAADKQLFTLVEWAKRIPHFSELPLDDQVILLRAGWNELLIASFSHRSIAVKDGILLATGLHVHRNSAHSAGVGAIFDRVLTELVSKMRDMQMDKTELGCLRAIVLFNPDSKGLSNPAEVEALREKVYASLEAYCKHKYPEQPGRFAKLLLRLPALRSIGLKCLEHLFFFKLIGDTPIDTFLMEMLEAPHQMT
NCGC Assay Protocol Summary Using a beta-lactamase reporter-gene under control of Retinoid X receptor--alpha (RXR-alpha) response element, a cell-based assay [GeneBLAzer (RXR-alpha -UAS-bla assay developed by Invitrogen] was used to measure RXR-alpha ligands signaling. GeneBLAzer RXR-alpha -UAS-bla HEK293T cells were used with assay medium containing 2% charcoal-stripped FBS. The assay was performed in clear bottom black Greiner 1536-well plates. Library compounds were measured for their ability to inhibit the reporter gene activity. Compounds were screened in a titration series in 1536-well format. The fluorescence intensity (405 nm excitation, 460/530 nm emission) was measured using an EnVision plate reader. Data was normalized relative to 9-cis-retinoic acid control (500 nM, 100%), and DMSO only wells (basal, 0%). Concentration-response titration points for each compound were fitted to the Hill equation yielding concentrations of half-maximal inhibition (IC50) and maximal response (efficacy) values. qHTS protocol for RXR-alpha beta-lactamase assay in antagonist mode [Step] [Parameter] [Value] [Description] 1. Reagent; 5 uL; 2500 cells/well 2. Incubation; 37 C for 4 hrs 3. Compounds; 23 nL; 0.59 nM to 92 uM 4. Controls (DMSO); 23 nL 5. Agonist (Stimulator); 1uL; 9-cis-retinoic acid at 500 nM and 100 nM final concentrations 6. Incubation; 37 C for 18 hrs 7. Detection reagent; 1 uL of CCF4-dye 8. Incubation; RT for 2 hrs 9. Detection; Fluorescence; Envision plate reader
As for `COc1ccccc1O`, the max response is 0.752% (inactive) and 5.31% (inactive) and 3.65% (inactive).

With `CCOC(=O)c1ccc(O)cc1`, the max response is 4.29% (inactive).

For `CC1(C)[C@@H]2CC[C@@]1(C)C(=O)C2`, the max response is 2.47% (inactive).

With `CCCCC(CC)COC(=O)c1ccccc1O` (configuration not stated), the max response was 6.6% (inactive).

On to `COc1ccc(Cl)cc1C(=O)NCCc1ccc(S(=O)(=O)NC(=O)NC2CCCCC2)cc1`, for which the max response is -9.84% (inactive).

In the case of `C[C@]12C[C@H](O)[C@H]3[C@@H](CCC4=CC(=O)CC[C@@]43C)[C@@H]1CC[C@@H]2C(=O)CO`, the max response is 9.95% (inactive).

Consider `O=C1c2c(O)cccc2Cc2cccc(O)c21`, for which the max response is 9.5% (inactive).

Turning to `Oc1cccc(O)c1`, the max response was 1.73% (inactive).

`CC(O)CN(CCN(CC(C)O)CC(C)O)CC(C)O` (configuration not stated): the max response was -14.1% (inactive).

As for `CN(C)CCOC(C)(c1ccccc1)c1ccccn1` (configuration not stated), the max response is -25.1% (inactive).

`NC(=O)N/N=C/c1ccc([N+](=O)[O-])o1`: the max response is 5.86% (inactive) and 14.5% (inactive).

Take `NCCNCCNCCN`: the max response is 10.1% (inactive).

Consider `O=S(=O)(O)NC1CCCCC1`, for which the max response is 5.18% (inactive).

`CCCCCCCCCCCCOS(=O)(=O)O`: the max response is 6.26% (inactive) [middle of 4 runs].

`CCCc1c(OCCCCc2nn[nH]n2)ccc(C(C)=O)c1O`: the max response was 3.05% (inactive).

With `CC12CCC(CC1)C(C)(C)O2`, the max response was 10.3% (inactive).

On to `Cc1cccc(Nc2cc(Cl)nc(SCC(=O)O)n2)c1C`, for which the max response is -6.08% (inactive).

Take `Nc1ccc(S(=O)(=O)Nc2nccs2)cc1`: the max response was 19.3% (inactive).

In the case of `CNC(=O)Oc1ccc2c(c1)[C@]1(C)CCN(C)[C@@H]1N2C`, the max response is 1.77% (inactive).

Consider `NCCNCCNCCNCCN`, for which the max response was -26.1% (inactive).

`[Cl][In]([Cl])[Cl]`: the max response was 17.5% (inactive).

On to `CN(C)CCCN1c2ccccc2Sc2ccc(Cl)cc21`, for which the max response is -16.5% (inactive).

`CC(O)COc1ccccc1` (configuration not stated): the max response was -2.29% (inactive).

As to `COC(=O)C1=C(C)NC(C)=C(C(=O)OC)C1c1ccccc1[N+](=O)[O-]`, the max response was 23.4% (inactive).

In the case of `C[C@]12CC[C@@H]3c4ccc(O)cc4CC[C@H]3[C@@H]1CCC2=O`, the max response was -13% (inactive).

Consider `CCCCOC(=O)c1ccc(O)cc1`, for which the max response was -15.2% (inactive) and -3.16% (inactive).

With `O=C1O[C@H]([C@@H](O)CO)C(O)=C1O`, the max response is 1.04% (inactive).
